Assay results published in PubChem BioAssay.
A number with no mark means an inactive call.

The molecules below were run against Homeobox protein Hox-A13 (Mus musculus) (UniProt Q62424) (assay: disruptors of Hoxa13 oligonucleotide interaction – biochemical, fluorescence polarization, labeled oligonucleotide, primary screen (AID 1185)). Conditions: Hoxa13:DNA binding, 15 min, higher = more signal, called active from +8 up or from −8 down.
Chain of Homeobox protein Hox-A13 (Mus musculus) (Q62424 whole entry, looked up): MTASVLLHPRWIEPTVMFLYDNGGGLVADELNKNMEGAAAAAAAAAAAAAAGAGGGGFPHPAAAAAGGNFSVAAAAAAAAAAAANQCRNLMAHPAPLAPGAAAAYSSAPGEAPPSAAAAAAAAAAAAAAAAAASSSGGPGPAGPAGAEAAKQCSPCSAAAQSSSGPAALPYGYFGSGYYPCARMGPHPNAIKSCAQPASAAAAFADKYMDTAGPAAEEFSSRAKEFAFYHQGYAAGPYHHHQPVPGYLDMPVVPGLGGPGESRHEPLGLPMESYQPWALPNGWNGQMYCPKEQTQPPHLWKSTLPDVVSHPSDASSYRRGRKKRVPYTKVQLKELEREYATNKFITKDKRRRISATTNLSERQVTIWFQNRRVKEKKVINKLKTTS
For CC(C)(C)N1C(=O)[C@H]2[C@H]3[C@H](O)[C@H](O)CC(=NOC[C@@H](O)COCc4ccco4)[C@H]3CC[C@H]2C1=O, the z-score was 0.976. C#CCCCON=C1C[C@@H](O)[C@@H](O)[C@@H]2[C@@H]3C(=O)N(CC)C(=O)[C@@H]3CC[C@H]12 showed a z-score of 0.0042. With CC(C)CON=C1C[C@@H](O)[C@@H](O)[C@@H]2[C@@H]3C(=O)N(Cc4ccccc4)C(=O)[C@@H]3CC[C@H]12 the z-score was -2.34. With CCOC(=O)CCN1C(=O)[C@H]2[C@H]3[C@H](O)[C@H](O)CC(=NOCC(C)C)[C@@H]3CC[C@H]2C1=O the z-score was -3.95. With O=C1C=C[C@@H](O)[C@@H]2[C@@H]3C(=O)N(Cc4ccc5c(c4)OCO5)C(=O)[C@@H]3CC[C@@H]12 the z-score was -0.416. Work on CC[C@@H](c1ccccc1)n1c(=O)n2n(c1=O)[C@H]1[C@H](O)[C@@H]3O[C@@H]3C(=NOCc3ccccc3)[C@H]1CC2 yielded a z-score of -4.2. COC(=O)[C@H](C)NC(=O)CCC1CC(OC(=O)NCc2ccc3c(c2)OCO3)CC2(CCCC(COC(=O)NCc3ccccc3)O2)O1 (stereo partly drawn) was tested, and the z-score was -2.47. COC(=O)[C@H](CCSC)NC(=O)CC=C[C@@H](C)CO was tested, and the z-score was -0.265. Molecule COc1ccc(COC(=O)NN=C2C[C@@H](O)[C@@H](O)[C@@H]3[C@@H]4C(=O)N(C5CCCCC5)C(=O)[C@@H]4CC[C@@H]23)cc1 has a z-score of -4.36. CON=C(C)CCC(=O)OC[C@H]1O[C@H](C#Cc2ccccc2)C=C[C@@H]1Oc1ccc(C)cc1 showed a z-score of -4.45. For CC(=O)OC[C@H]1O[C@@H](ON=C2[C@H]3CCn4c(=O)n(-c5ccccc5)c(=O)n4[C@H]3[C@H](O)[C@@H]3O[C@H]23)[C@H](OC(C)=O)[C@@H](OC(C)=O)[C@@H]1OC(C)=O, the z-score was -4.07. In the case of C[C@H]1CC[C@H]2C(=O)OC(COc3ccc(C(C)(C)C)cc3)CN2[C@@H]1c1ccc(Br)cc1 (stereo partly drawn), the z-score is reported as -3.32. Molecule CO[C@H]1C[C@@H]2C[C@H](O)CC(CC(=O)O[C@@H](C=CCC(C)C)C[C@@H]3CC[C@H](C)[C@@H](C1)O3)O2 has a z-score of -0.952. In the case of O=C1CCCC=C1C(O)c1ccc([N+](=O)[O-])cc1 (stereo not drawn), the z-score is reported as 0.164. COc1ccc(COC(=O)NN=C2C[C@@H](O)[C@@H](O)[C@@H]3[C@@H]4C(=O)N(Cc5ccc6c(c5)OCO6)C(=O)[C@@H]4CC[C@H]23)cc1 showed a z-score of -0.118. CON=C(C)CCN1CCc2nc(-c3ccccc3)c(-c3ccccc3)cc2C1 was tested, and the z-score was -2.53. With CCN1C(=O)[C@H]2[C@H]3[C@H](O)[C@H](O)CC(=NO[C@H](C)c4cn([C@@H]5COC[C@H]5O)nn4)[C@@H]3CC[C@H]2C1=O the z-score was -0.803. With CO[C@H]1COC(=O)[C@H](C)COC(=O)[C@H](C)NC(=O)CC=C[C@H]1C the z-score was -0.299. Work on CO[C@H]1COC(=O)CCC[C@H](C)[C@@H](OC)COC(=O)CC=C[C@@H]1C yielded a z-score of 0.544. CC(C)C(=O)N[C@H]1CCCN1C(=O)C=Cc1ccccc1 showed a z-score of -2.18. In the case of CCOC(=O)CCN1C(=O)[C@H]2[C@H]3[C@H](O)[C@H](O)CC(=NNC(=O)OCC)[C@H]3CC[C@H]2C1=O, the z-score is reported as -4.5. Work on CC(CCN1CCCc2nc(C)c(C)cc21)=NO[C@H](C)c1cn([C@H](CO)Cc2ccccc2)nn1 yielded a z-score of -7.43. COC(=O)[C@@H]1CC[C@H](C)[C@@H](c2ccc(Br)cc2)N1C[C@H](O)CN=[N+]=[N-] gave a z-score of -2.93. CCOC(=O)CCN1C(=O)[C@H]2[C@H]3[C@H](O)[C@H](O)CC(=NOCC=C(C)CCC=C(C)C)[C@@H]3CC[C@H]2C1=O showed a z-score of -1.21. For CCN1C(=O)[C@H]2[C@H]3[C@H](O)[C@H](O)CC(=NNC(=O)OCc4ccccc4)[C@@H]3CC[C@H]2C1=O, the z-score was -0.144. COC(=O)[C@@H]1CC[C@H](C)[C@@H](c2ccc(Br)cc2)N1C[C@@H](O)CN=[N+]=[N-] showed a z-score of -3.81. Molecule CC(C)CON=C1C[C@@H](O)[C@@H](O)[C@@H]2[C@@H]3C(=O)N([C@@H](C)c4ccccc4)C(=O)[C@@H]3CC[C@@H]12 has a z-score of -2.35. For CC(C)CON=C1C[C@@H](O)[C@@H](O)[C@@H]2[C@@H]3C(=O)N(Cc4ccc5c(c4)OCO5)C(=O)[C@@H]3CC[C@@H]12, the z-score was -0.441.
